Experimental data reported in ChEMBL document CHEMBL4513216, “Probing the Open Global Health Chemical Diversity Library for Multistage-Active Starting Points for Next-Generation Antimalarials” (ACS Infect Dis, 2020).
The whole screen tested about 69,000 compounds, of which about 8,600 (12%) showed an effect of 50% or more. For the sample, strong results were picked, then their nearest neighbours and some compounds at random.

tested on: Plasmodium berghei; assay: Screen against P. berghei liver stage (PbLuc), transformed with Luciferase, at 10uM; type: functional, HepG2; details: tested at 10 uM

Row | Compound | INHIBITION
1 | CS(=O)(=O)CCCSc1n[nH]c(-c2ccc3c(c2)CCC3)n1 | -18.8%
2 | COC(=O)c1cc(CN2CCN(c3ncccc3C)CC2)ccc1O | 71%
3 | O=C(Nc1ccccc1)N1C[C@@H]2C[C@H](C(=O)N3CCCC3)[C@H](C1)O2 | -13.2%
4 | CC(C)c1nn(C)cc1CNC1CCOc2ccccc21 (stereo not drawn) | 31.8%
5 | Cc1nc(C)n(CC(=O)N2CCc3ncc(Cl)cc3C2)n1 | 8.72%
6 | CC(C)Nc1ncnc2c1CCNCC2 | 43.8%
7 | CSc1nc2ncc3c(=O)n(CCN4CCCCC4)ccc3n2n1 | 51%
8 | Cc1noc(C2CCCN(C(=O)c3cc(-c4ccccc4)on3)C2)n1 (stereo not drawn) | 47.7%
9 | O=C(c1cnccn1)N1CC[C@H]2C[C@@H](c3ccncn3)O[C@@H]2C1 | 29.9%
10 | O=C(Cc1ccon1)N1CCc2cc(Br)sc2C1 | -28.9%
11 | CC(=O)N(Cc1noc(C)n1)C1CCN(CC(=O)N(C)C2CC2)C1 (stereo not drawn) | 7.3%
12 | Cc1nc(NC(=O)CCc2c(C)nc3cc(O)nn3c2C)sc1C | -14.7%
13 | COCCNC(=O)C1CN(Cc2csc(C)n2)Cc2ccnn2C1 (stereo not drawn) | 62.5%
14 | O=C(NCCNc1cnccn1)N1CCCC(N2CCCC2)C1 (stereo not drawn) | 37.4%
15 | CCn1cc(CN2CCCC(c3[nH]ncc3S(C)(=O)=O)C2)cn1 (stereo not drawn) | 57.2%
16 | CCNc1nc(-c2cccnc2)c(-c2ccnc(N3CCCC3)n2)s1 | 48.6%
17 | Cc1ccc(-c2cc(C(=O)N(C)Cc3noc4c3CCCC4)[nH]n2)o1 | 34.5%
18 | CCc1nc(Nc2ccc(C(=O)NC)cc2)c2c(n1)c(C)nn2CC | 18.85%
19 | COCCN(Cc1ccc(F)cc1Cl)C(=O)c1ccccn1 | 52.4%
20 | COc1ccc2cc(C3CN(C(=O)CCNC(C)=O)CCO3)ccc2c1 (stereo not drawn) | 81.9%
21 | Cc1cc(C)n(CC2CN(CCOc3ccc(C#N)cc3)CCO2)n1 (stereo not drawn) | 51.1%
22 | CCS(=O)(=O)N1CCC2(CCN(CC(=O)N(C)C)C2=O)CC1 | 37.1%

Row | Compound | INHIBITION
23 | COc1ccc(CN2C[C@@H]3OCCN(CCN(C)C)[C@@H]3C2)cc1 | 26.4%
24 | N#Cc1ccccc1OCCN1CCCCC1C(=O)N1CCOCC1 (stereo not drawn) | 47.1%
25 | CCN1CC2(CC1=O)CN(C(=O)C(C)C)CCN(S(C)(=O)=O)C2 (stereo not drawn) | 46.7%
26 | CCc1cnc(N2C[C@@H]3C[C@H](C(=O)N4CCOCC4)[C@H](C2)O3)nc1 | 28.5%
27 | CCN(CC)C(C(=O)Nc1ccc2c(c1)CCC(=O)N2)c1ccccc1 (stereo not drawn) | 56.8%
28 | O=C(COc1cccc2c1CCC2=O)NCc1ccccc1Cl | 50%
29 | COc1cccc(CNC(C)C)c1OCc1ccc(C)cc1 | 5.46%
30 | CS(=O)(=O)NCc1nnc2n1CCN(Cc1ccncc1)C2 | 64.9%
31 | Cc1cc(CNc2cccc(Cl)c2C)no1 | 16.165%
32 | CC(NCCNS(=O)(=O)c1cccc(Cl)c1)C1CCOCC1 (stereo not drawn) | 67.1%
33 | CCNc1nc(C(=O)N(C)Cc2nc(CC)no2)cs1 | 53.4%
34 | O=C(c1ccccc1)N1CCC[C@]2(C[C@@H](OCc3ccncc3)CO2)C1 | -13.7%
35 | CCOC(=O)CCCNc1nc(C(C)(C)C)nc2c1cnn2C | 27.9%
36 | CCOC(=O)c1sc(NC(=O)COC)c(C#N)c1C | -30.8%
37 | Cc1cccc(C2CC(=O)Nc3c2c(=O)[nH]n3C(C)C)c1 (stereo not drawn) | 71.3%
38 | Cc1ccc(-c2nc(CN3CCOCC3)no2)cc1N1CCNC1=O | 30%
39 | CNc1cc(C)nc(-c2cc(NCCO)nc3[nH]ccc23)n1 | -28.4%
40 | CN(C)S(=O)(=O)N1C[C@H]2CCC[C@@]2(COCC2CC2)C1 | 63%
41 | CCC(C)N(CC)C(=O)c1ccc2[nH]nnc2c1 (stereo not drawn) | -29.1%
42 | O=C1CCC2(CCOC2)CN1CCCOc1cccnc1 (stereo not drawn) | -0.897%
43 | Cc1cnccc1CN(C)Cc1c[nH]nc1-c1ccc(F)cc1F | 18.6%
44 | CCNC(=O)N1CCC(NC(=O)NCCc2cc3ccccc3o2)C1 (stereo not drawn) | -43.8%

Row | Compound | INHIBITION
45 | O=C1CCC2(CCN(Cc3cscn3)CC2)CN1C1CCC(O)CC1 (stereo not drawn) | -60.7%
46 | Cc1cc(CN2CCN(CC(O)c3ccc(Cl)cc3)CC2)no1 (stereo not drawn) | 9.14%
47 | O=C(Cn1c(=O)oc2ccccc21)N1Cc2cncnc2C1 | 15.4%
48 | NC(=O)CSc1ccccc1NC(=O)C1CCCC1 | -53.6%
49 | CN(C)CC1(O)CCN(C(=O)Cc2ccc3ccccc3c2)C1 (stereo not drawn) | -37.7%
50 | O=C1NC2(CCN(Cc3ccc(F)cc3)CC2)CC1c1ccncc1 (stereo not drawn) | 35.4%
51 | CN(C)Cc1noc2c1CN(Cc1ccc[nH]1)CC2 | 73.2%
52 | Cn1cc(CNC2CCOCC2)c(-c2cc3ccccc3o2)n1 | 39.6%
53 | Cc1nc(CSCCC(=O)NCc2ccc(-n3cncn3)nc2)cs1 | 16.8%
54 | CC(C)N(CCS(C)(=O)=O)Cc1csc(Cc2ccc(Cl)cc2)n1 | 35%
55 | CCC(CNC(=O)c1ccc(Br)o1)N1CCc2ccccc2C1 (stereo not drawn) | 16.8%
56 | CN(C)C(=O)COC[C@H]1CC[C@@H]2[C@@H](CCN2Cc2ccco2)O1 | -11.6%
57 | CS(=O)(=O)N1CC[C@H]2OCC[C@@]2(C(=O)NCC2CC2)C1 | 42.1%
58 | Cc1ccc(S(=O)(=O)N2CC[C@@H]3C[C@H](NC(=O)c4n[nH]cc4Cl)[C@@H]32)cc1 | 6.521%
59 | Cc1cccc(CN2CC[C@H]3C[C@H](C)O[C@@H]3C2)n1 | 56.7%
60 | c1cncc(OC[C@]23COC[C@H]2CN(C2CCC2)C3)c1 | 20.6%
61 | CCOc1ccc(C(=O)N(C)C)cc1NC(=O)c1ccsc1 | -20.7%
62 | Cn1c(=O)[nH]c(=O)n2c(CC(=O)Nc3ccccc3)cnc12 | 32.5%
63 | O=C1CCC2(CCOC2)CN1Cc1nncn1CCc1ccccc1 (stereo not drawn) | 10.1%
64 | CC(NC1CCN(CCc2ccncc2)CC1)c1cnn(C(C)C)c1 (stereo not drawn) | 37.9%
65 | CNC(=O)[C@@H]1C[C@H]2CN(Cc3csc(C)n3)C[C@H]2N1C(C)C | 42.4%
66 | CC1CN(C(=O)c2cnn(-c3ccccn3)c2C(C)C)CC(C)(C)O1 (stereo not drawn) | 51.5%

Row | Compound | INHIBITION
67 | c1csc(CN2Cc3[nH]nc(COCC4CC4)c3C2)c1 | 46.7%
68 | OC(CN1CCC(c2ccn[nH]2)CC1)c1cccc(C(F)(F)F)c1 (stereo not drawn) | -33.9%
69 | CC(Cc1cn(CCc2nc(N)cc(O)n2)nn1)c1ccccc1 (stereo not drawn) | 24.9%
70 | CCN1CCN(c2ncc(-c3cc(C)no3)c(-c3ccoc3C)n2)CC1 | 48.9%
71 | CC(=O)NCCNC(=O)c1sccc1Br | 28.5%
72 | COc1ccc(Cl)c(NCC(=O)NCC(=O)N2CCCC2)c1 | 24.1%
73 | CCS(=O)(=O)N1CCC2(CC1)CN(c1cncnc1)C(=O)CO2 | 14.1%
74 | O=C1NC2(CCCN(C(=O)CCn3cccn3)C2)Oc2ccccc21 (stereo not drawn) | 10.385%
75 | CS(=O)(=O)N1C[C@@H]2COC[C@]2(CN2CCOCC2)C1 | 65.9%
76 | COCC(=O)NCc1cc(=O)n2c(n1)CN(CC1CC1)CCC2 | 26.7%
77 | CN1CC(=O)N(c2ccccc2)CC12CCN(C(=O)c1cccs1)C2 (stereo not drawn) | 17.1%
78 | CN(C)CCn1nc(C2CCN(Cc3ccccc3)C2)c2cccnc21 (stereo not drawn) | 28.3%
79 | CC(NC(=O)NCCCn1ccnc1)c1nncn1C (stereo not drawn) | -6.61%
80 | Cc1cc(C(F)(F)F)c2c(=O)n(Cc3ccon3)n(C)c2n1 | 14.3%
81 | O=C(CC1CCCC1)N[C@H]1CN(Cc2c[nH]cn2)C[C@@H]1C1CC1 | 45.2%
82 | Cc1cccc(C2(C(=O)NC(C)Cn3ccnc3)CC2)c1 (stereo not drawn) | 35.9%
83 | CO[C@@H]1CCC[C@@H](N(C)C(=O)c2cc(F)ccc2F)[C@H]1O | -10.4%
84 | Cc1ccc(C(=O)N2CC[C@H](Oc3cccnc3C)[C@@H](O)CC2)s1 | 44.1%
85 | COc1ccc(CNc2n[nH]c(C)n2)cc1 | 4.03%
86 | CCCn1ncc2c(C(=O)Nc3n[nH]c(SC)n3)cc(C3CC3)nc21 | 53%
87 | Cc1ccccc1CN1CCCC1c1cncc(Nc2nncs2)n1 (stereo not drawn) | 22%
88 | N#CC(Sc1nnnn1C1CCOCC1)C1CCCCC1 (stereo not drawn) | -58.6%

Row | Compound | INHIBITION
89 | O=C(CC1Cn2ncnc2NC1=O)Nc1ccc(F)c(F)c1 (stereo not drawn) | 26.7%
90 | CC(NCCCc1cnn(C)c1)c1ccc(Br)s1 (stereo not drawn) | 45.7%
91 | c1cc(CN2CCCC3(COCCN(Cc4c[nH]nn4)C3)C2)cs1 (stereo not drawn) | -4.88%
92 | CCN1CCN(c2ncc(-c3cc(C)no3)c(-c3ccco3)n2)CC1 | 11.5%
93 | CCCNC(=O)[C@@H]1CCCN1[C@@H](C(=O)NC)C1CC1 | -20.8%
94 | Cc1c(COC(C)C)cccc1NC(=O)N1CCCC(CO)C1 (stereo not drawn) | 49.1%
95 | Cc1nc(CN2CCc3nc(N4CCCC4)nc(NC(C)C)c3C2)cs1 | 67.4%
96 | COc1ccc(CCN2C(=O)O[C@@H]3CN(C4CCSCC4)C[C@@H]32)cc1 | 47.6%
97 | Cc1cnn(CC2CCCN2C(=O)c2csc(C(C)C)n2)c1 (stereo not drawn) | 35.3%
98 | O=C([C@@H]1COC[C@H]2CN(C3CCCC3)C[C@H]21)N1CCC(F)CC1 | 50.3%
99 | Cc1ccc(CN2CC(C(=O)NCC3CC3)C3(CCOCC3)C2)s1 (stereo not drawn) | -18.5%
100 | CCc1[nH]c2ccc(CNC(=O)c3cnc(N)nc3C)cc2c1C | 36.5%
101 | O=C(O)C1(n2ccc(-c3ccco3)n2)CCN(Cc2cccnc2)CC1 | 1.48%
102 | Cc1ccc(C(C(=O)O)N2CCCN(Cc3ccccn3)CC2)c(F)c1 (stereo not drawn) | -1.49%
103 | Cn1ccc(C(=O)N2CCC3(CCN3c3ncccn3)C2)n1 (stereo not drawn) | 22.6%
104 | Cc1cccc(-c2noc(CN3CCC(N4CCNC4=O)CC3)n2)c1 | 41.1%
105 | Cc1ncsc1C(=O)NC1CCN(Cc2ccc(C(F)(F)F)cc2)CC1 | 62.6%
106 | CC(C)(C)c1nc(CNC2CCN(S(C)(=O)=O)CC2)cs1 | 20.6%
107 | CCOc1cc(/C=C/c2ncc(C(=O)O)s2)ccc1O | -6.62%
108 | O=c1nc(CNc2ccccc2)[nH]n1Cc1ccccc1 | -31.6%
